Measured values published in PubChem BioAssay (NCI).
Compounds without any hit were thinned out: in the full panel of roughly 83,000, 20% have a hit.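 Single-dose data. Exposure time 48 hours. Values below 10 considered active.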 A number with no mark means an inactive call. Activity calls are given as the source filed them.

Legend:
Assay in all cases: NCI-60 one-dose screen, 48 h (100 = growth as untreated, 0 = no growth, -100 = all killed)
Conditions in all cases: 10 µM
NCI-H23 lung = system: NCI-H23 lung
NCI-H226 lung = system: NCI-H226 lung
NCI-H322M lung = system: NCI-H322M lung
HOP-62 NSCLC = system: HOP-62 NSCLC
NCI-H460 lung = system: NCI-H460 lung
HOP-92 NSCLC = system: HOP-92 NSCLC
NCI-H522 lung = system: NCI-H522 lung
A549/ATCC NSCLC = system: A549/ATCC NSCLC
786-0 renal = system: 786-0 renal
COLO 205 colon = system: COLO 205 colon

Structure (SMILES) | growth (NCI-H23 lung) | growth (NCI-H226 lung) | growth (NCI-H322M lung) | growth (HOP-62 NSCLC) | growth (NCI-H460 lung) | growth (HOP-92 NSCLC) | growth (NCI-H522 lung) | growth (A549/ATCC NSCLC) | growth (786-0 renal) | growth (COLO 205 colon)
C#CCNC(=O)CCC(=O)OC[C@]12CC[C@@H](C(=C)C)[C@@H]1C1CC[C@@H]3[C@@]4(C)CCCNC(C)(C)[C@@H]4CC[C@@]3(C)[C@]1(C)CC2 (stereo not given in full) | -91.8% (active) | -80.8% (active) | 39.2% | -23.9% (active) | -74% (active) | -14.4% (active) | -82.7% (active) | -76.5% (active) | -58.3% (active) | -83% (active)
Cc1cccc(NC(=O)CSc2nc3ccc(F)cc3c(=O)n2-c2ccc(Cl)cc2)c1C | 63% | 21.5% | 81.6% | 26.5% | 57.9% | 26.9% | 77% | 72.5% | 34.7% | 94.7%
CC(=O)NCC1=C(C)C=C2C(=O)[C@](C)(O)C3(CC3)C(C)=C21 | -76.6% (active) | -72.2% (active) | -30% (active) | -54.4% (active) | 4.33% (active) | -14.1% (active) | -64.8% (active) | -50.3% (active) | -40.8% (active) | -81.4% (active)
COc1ccc(/C=C/C(=O)c2ccc(S(=O)(=O)NCCNc3nc(Nc4ccc(F)cc4)nc(N(C)C)n3)cc2)cc1 | 44.8% | 21.7% | 55.3% | 51.2% | 15.1% | -15.9% (active) | 57.3% | 50.1% | 13.5% | 49.2%
CN(C)c1ccc(/C=C/c2nc3ccccc3c(=O)n2CC(=O)Nc2ccc(Cl)cc2)cc1 | 67.2% | 2.45% (active) | 61.7% | 25.4% | 44.6% | -13.6% (active) | 77.9% | 43.8% | 27.8% | 57.3%
COc1ccc2[nH]c(=O)c(CSc3cccc(N)c3)cc2c1 | 79.2% | 74.5% | 74.6% | 61.5% | 20.7% | 76.5% | 62.6% | 46.4% | 55% | 2.77% (active)
Cc1ccc(-c2ccc(SCC(=O)Nc3ccc(S(N)(=O)=O)cc3Br)nn2)cc1 | 27.3% | 22.6% | 36% | 14.1% | 8.44% (active) | -31.6% (active) | 47.2% | 15.8% | 16.4% | 33.1%
COc1ccc(OC)c(-c2cc(-c3c[nH]c4ccccc34)nc(N)c2C#N)c1 | -9.65% (active) | 14% | 24.8% | 10% (active) | -42.5% (active) | -36.8% (active) | -5.53% (active) | 21.1% | -52.3% (active) | -23.2% (active)
COc1cccc(-c2ccc(/C=N/NC(=O)c3[nH]c4ccc(Br)cc4c3-c3ccccc3)o2)c1 | 22.4% | 31.4% | 45.7% | 12.8% | 4.13% (active) | 54.4% | -42.8% (active) | 19.6% | 9.39% (active) | -40.6% (active)
CN1CCc2c(sc3ncnc(N/N=C/c4cn(-c5ccccc5)nc4-c4ccc(Br)cc4)c23)C1 | 8.68% (active) | 81.2% | 33.5% | 54.6% | 18.7% | 71.8% | 54.7% | 25.3% | 65.7% | 5.81% (active)
COc1cc(/C=C/C(=O)c2ccc(S(=O)(=O)NCCNc3nc(Nc4ccc(F)cc4)nc(N(C)C)n3)cc2)cc(OC)c1OC | 13.7% | -21.6% (active) | 58.7% | 30.2% | 15.8% | 60.4% | 68% | 18.4% | -64.2% (active) | -50.8% (active)
COc1ccc2[nH]c(O)c(N=NC(=O)COc3ccc(NC(=O)Nc4ccc(Cl)cc4)cc3)c2c1 | -40.4% (active) | -38.5% (active) | 67.8% | -41.1% (active) | -48.6% (active) | -32.5% (active) | 26.7% | 29.4% | 21.4% | -1.56% (active)
C=C1CC[C@H](C(=C)C)[C@H]2C=C(C)C(=O)C3=C(C(=O)[C@@](C)(O)C3)[C@H]12 | -63.9% (active) | -57.8% (active) | -96.9% (active) | -72.7% (active) | -45.6% (active) | -90.8% (active) | -88.6% (active) | -50.4% (active) | 2.21% (active) | -88.7% (active)
O=C1Nc2ccc(Cl)cc2/C1=C/c1ccc(OCc2ccc(Br)cc2F)cc1 | 7.12% (active) | 6.85% (active) | 48.2% | 5.12% (active) | 7.07% (active) | 10.9% | 23.3% | 34.1% | 2.33% (active) | 51.6%
COc1ccc(-c2cc(-c3cc(C(=O)c4ccc(Br)cc4)n4ccc(C)cc34)nc(N)c2C#N)cc1 | 63.1% | 60.4% | 93.6% | 95.1% | 84.7% | 87.5% | 89.9% | 93.2% | 56.9% | 67.2%
COc1ccc(CN2[C@@H](C(=O)NCc3ccc(C(=O)NO)cc3)Cc3c([nH]c4ccccc34)[C@@H]2C2CC2)cc1 | 21.3% | 50.8% | 42% | 24% | 13.7% | -3.87% (active) | -17% (active) | 40.3% | 28.4% | -40.3% (active)
CC1=C2C(=C[C@@](C)(COCOCCCl)[C@@H]2O)C(=O)[C@](C)(O)C12CC2 | -81.7% (active) | -39.2% (active) | -18.2% (active) | -51.1% (active) | -11% (active) | -14.6% (active) | -74.4% (active) | -1.86% (active) | -36.2% (active) | -73.7% (active)
Brc1ccc(/C=C/c2n(Cc3ccc4ccccc4c3)c3ccccc3[n+]2Cc2ccc3ccccc3c2)cc1 | -81.9% (active) | -85% (active) | 7.28% (active) | -74.3% (active) | -66.2% (active) | -89.5% (active) | -84.2% (active) | 10.4% | -95.5% (active) | -69.3% (active)
Cc1ccc2nc3c(nc2c1)c1cc(I)ccc1n3CCN(C)C | 17.8% | 39.9% | 20% | 31.3% | -2.92% (active) | 37.2% | 31.4% | 13.5% | 23.6% | -55.8% (active)
CC1(C)CC[C@]2(C(=O)Nc3ccccc3)CC[C@]3(C)C(=CC[C@@H]4[C@@]5(C)CC[C@H](N)C(C)(C)[C@@H]5CC[C@]43C)[C@H]2C1 | 68.8% | 88.3% | 105% | 103% | -30.2% (active) | 70.2% | 82.9% | 74.4% | 65.3% | -36.4% (active)
CN1CCCN(Cc2ccc(C(=O)Nc3cccc(Nc4ccc5c(O)cccc5n4)c3)cc2C(F)(F)F)CC1 | -82.1% (active) | 57.4% | -72.1% (active) | -69.8% (active) | -85.3% (active) | -51.5% (active) | -83.4% (active) | -61.4% (active) | -74.8% (active) | -64.4% (active)
